Measurements: PubChem BioAssay AID463173 (ICCB-Longwood Screening Facility, Harvard Medical School, 2010)
The campaign covered roughly 52,000 compounds. About 4,300 (8.3%) were called active. Rule as the data show it: active = survival mostly below about 52% (no sharp cut-off); inactive = mostly above about 56%. Only a selection was taken, and actives are over-represented in it overall.

test system: DeltatarO mutant; assay: growth inhibition of S. aureus wild type versus tarO mutant, primary screen, teichoic acid synthesis inhibitors, RN4220, OD600 (AID 463173); conditions: OD600, 18 h, hits give low values, screened at 18.75 µg/mL (by protocol)

| SMILES | survival |
| --- | --- |
| CCOc1ccc(NC(=O)c2ccc3c(SCC(=O)O)c4c(nc3c2)CCC4)cc1 | 90% (inactive) |
| CCc1ccc(-c2nc(CSCC(=O)NCc3ccccc3OC)c(C)o2)cc1 | 62% (inactive) |
| CSc1ncc(Cl)c(C(=O)N(Cc2ccc(N(C)C)cc2)Cc2ccco2)n1 | 80% (inactive) |
| Cc1cccc(C)c1OCc1cc(=O)n2c(-c3ccccc3)csc2n1 | 19% (active) |
| Cc1cccc2nc(-c3ccc(N(C)C)cc3)c(Nc3ccc4c(c3)OCO4)n12 | 102% (inactive) |
| COc1cccc(Nc2sc(C(=O)c3ccc(Cl)cc3)c(N)c2C(=O)NCc2ccc(C)cc2)c1 | 95% (inactive) |
| Cc1c(C)n(Cc2ccccc2)c2ccc(C(=O)NC(C)c3ccccc3)cc12 (centres undefined) | 78% (inactive) |
| Cc1ccc(C)c(OCC(=O)Nc2ccc(S(=O)(=O)Nc3onc(C)c3C)cc2)c1C | 165% (inactive) |
| Cc1ccc(OCCSc2nnc(-c3cccs3)o2)cc1Cl | 45% (active) |
| Cc1ccc(Nc2c(-c3ccc(C)s3)nc3ncccn23)cc1 | 9% (active) |
| Cc1cccc(N2CCN(C(=O)c3nn(C)c4c3CS(=O)(=O)c3ccccc3-4)CC2C)c1 (centres undefined) | 71% (inactive) |
| CCS(=O)(=O)c1nc(S(=O)(=O)c2ccc(C)cc2)c(NCc2ccccc2Cl)s1 | 81% (inactive) |
| COc1ccc(NC(=O)CNC(=O)Cn2c(C)cc3ccccc3c2=O)c(OC)c1 | 62% (inactive) |
| COc1ccccc1-c1cc(C(=O)Nc2cc(OC)c(OC)c(OC)c2)no1 | 25% (active) |
| COc1ccccc1C(=O)n1nc(-c2ccco2)nc1NCc1ccc(Cl)cc1 | 54% (inactive) |
| O=C(c1ccccc1Cl)n1nc(-c2cccnc2)nc1NCc1ccc(F)cc1 | 55% (inactive) |
| O=C(O)c1cccc(NC2SC(=O)N(c3ccccc3)C2=O)c1 (centres undefined) | 107% (inactive) |
| Cc1ccc(-c2nc(S(=O)(=O)c3ccc(C)cc3)c(SCC(=O)c3ccccc3)o2)cc1 | 52% (inactive) |
| Cc1cc(C)c(Cn2c(C3CC(=O)N(c4ccc(F)cc4)C3)nc3ccccc32)c(C)c1 (centres undefined) | 91% (inactive) |
| CCCOc1cccc(C(=O)NCc2cccnc2)c1 | 81% (inactive) |
| CCCCOc1ccc(C(=O)N(Cc2nc(-c3ccc(Cl)cc3)no2)C(C)C)cc1 | 59% (inactive) |
| Cc1ccc(-n2c(SCC(=O)Nc3cccc(C)c3)nc3c(oc4ccccc43)c2=O)cc1 | 99% (inactive) |
| Cc1nn2c(=O)cc(CN(C)c3ccccc3)nc2s1 | 135% (inactive) |

| SMILES | survival |
| --- | --- |
| CCN1C(=O)CC(C(=O)NC)SC1=Nc1cc(Cl)c(O)c(Cl)c1 (centres undefined) | 75% (inactive) |
| CCC(O)c1nc2ccccc2n1Cc1cccc(Cl)c1 (centres undefined) | 83% (inactive) |
| CCN(c1ccccc1)c1nnc(NC(=O)Nc2cccc(C(F)(F)F)c2)s1 | 88% (inactive) |
| COc1ccc(-n2c(-c3ccc(Cl)cc3)cc3c2CC(C)(C)CC3=O)c(OC)c1 | 4% (active) |
| CCOC(=O)c1c(-c2ccccc2)csc1NC(=O)c1cc(-c2cccc(OC)c2)on1 | 43% (active) |
| CC(C)c1ccc(S(=O)(=O)NCc2nc3cccnc3n2Cc2ccc(F)cc2)cc1 | 88% (inactive) |
| Cc1ccc(S(=O)(=O)C(CNC(=O)Cc2ccc(Cl)cc2)c2cccs2)cc1 (centres undefined) | 85% (inactive) |
| Cc1cc(C)c(NS(=O)(=O)c2ccc(-c3cnc(C4CC4)o3)cc2)c(C)c1 | 99% (inactive) |
| CC(C)CNc1ncnc2onc(-c3ccc(Cl)cc3)c12 | 71% (inactive) |
| COc1ccccc1NC(=O)N1CCN(Cc2ccccc2)CC1 | 87% (inactive) |
| Cc1ccc(-n2ncc(C(=O)NCCN3CCc4ccccc4C3)c2C2CCN(C(=O)OC(C)(C)C)CC2)cc1C | 99% (inactive) |
| COc1ccc(-c2cc(-c3ccccc3)nc(SCC(=O)CC(=O)OC(C)C)c2C#N)cc1 | 55% (inactive) |
| COc1ccc2c(Sc3ccc(Cl)cc3)c(C(=O)NCCCN3CCCCC3)[nH]c2c1 | -1% (active) |
| CCOc1ccc(C(c2c(O)cc(C)n(Cc3ccco3)c2=O)N2CCN(c3ccccc3)CC2)cc1 (centres undefined) | 75% (inactive) |
| CCOc1ccc(CC(=O)NCc2ccc3c(c2)CCN3C(=O)c2ccccc2)cc1OCC | 72% (inactive) |
| Cc1cccc(OCCn2c(SCC(N)=O)nc3ccccc32)c1 | 121% (inactive) |
| COc1ccc(CCNC(=O)Cn2c(=O)n(-c3ccccc3)c(=O)c3c(C)c(C)sc32)cc1OC | 84% (active) |
| COc1ccc(C(=O)NCCc2sc(-c3cccc(F)c3)nc2C)cc1 | 67% (inactive) |
| CCC1CN(C(=O)N2CCC(C(=O)NCc3cccc(C)c3)CC2)c2ccccc2O1 (centres undefined) | 77% (inactive) |
| COCCn1c(=O)[nH]c2cc(C(=O)N3CCN(c4ccc(F)cc4)CC3)ccc2c1=O | 70% (inactive) |
| Cc1cccc(Nc2nc3nonc3nc2Nc2cccc(C)c2C)c1C | 66% (inactive) |
| COC(=O)c1cc(NC(=O)CCc2c(C)nc3cc(-c4ccccc4)nn3c2C)cc(C(=O)OC)c1 | 118% (inactive) |
| COC(=O)c1cccc2c1NC(c1cccnc1)C1CC=CC21 (centres undefined) | 101% (inactive) |

| SMILES | survival |
| --- | --- |
| Cc1ccccc1OCc1ccc(-c2nc(C#N)c(N3CCC(C(N)=O)CC3)o2)o1 | 38% (active) |
| COCCNC(=O)c1ccc2c(=O)n(CCOC)c(SCC(=O)c3c[nH]c4ccccc34)nc2c1 | 17% (active) |
| COc1cccc(-n2c(=O)c3sc4ccccc4c3n(CC(=O)Nc3ccccc3C)c2=O)c1 | 74% (inactive) |
| O=C(CSc1nc(-c2cccs2)nc2cc(=O)[nH]n12)Nc1cccc(C(F)(F)F)c1 | 94% (inactive) |
| CCOc1ccc(C2C=C(c3cccc(OC)c3)Nc3nnnn32)cc1 (centres undefined) | 45% (active) |
| Cc1ccc(C(C)C)c(OCC(=O)Nc2ccc(O)c(-c3nc4cc(Cl)ccc4o3)c2)c1 | 73% (inactive) |
| CCc1cccc(C)c1NC(=O)c1cc(S(=O)(=O)N2CCC3(CC2)OCCO3)ccc1F | 116% (inactive) |
| Cc1c(Cl)cccc1NC(=O)c1cccc(NC(=O)N2CCSc3ncccc32)c1 | 80% (inactive) |
| O=C(Cn1c(=O)oc2cc(S(=O)(=O)N3CCCCCC3)ccc21)NCc1ccccc1Cl | 78% (inactive) |
| CCOc1ccc(C(=O)Nc2cccc(NC(=O)c3ccc(C(C)(C)C)cc3)c2)cc1Br | 81% (inactive) |
| Cc1ccc(NC(=O)Cn2nc3c(cc2=O)CCCC3)cc1Cl | 93% (inactive) |
| Cc1nn2c(-c3ccco3)ccnc2c1-c1ccc(F)cc1 | 90% (inactive) |
| COc1ccccc1-n1c(=O)n(C)c2c(C(N)=O)nc(-c3cccc(OC)c3OC)nc21 | 83% (inactive) |
| CCc1nonc1NC(=O)c1oc2cc(C)c(C)cc2c1C | 102% (inactive) |
| COc1ccc(OC)c(NC(=O)Cn2c(=O)n(Cc3nc(C)no3)c(=O)c3ccccc32)c1 | 90% (inactive) |
| CCOC(=O)c1c(Nc2cccc(O)c2)nnc(-c2ccccc2)c1-c1ccccc1 | 31% (active) |
| Cc1ccccc1OC(=O)c1cc(-c2ccc3c(c2)OCCO3)on1 | -1% (active) |
| CNC(=O)c1ccc(CN2CCc3ccccc3C2)cc1 | 100% (inactive) |
| O=C(NCc1ccccc1Cl)C1CCN(C(=O)N2CCOc3ccccc32)CC1 | 83% (inactive) |
| O=C(Nc1ccccc1)c1ccc(S(=O)(=O)N2CCCC2)cc1 | 94% (inactive) |
| CCN1c2cc(C)ccc2-n2cccc2C12CCN(C(=O)Nc1cc(OC)c(OC)c(OC)c1)CC2 | 93% (inactive) |
| O=C(Nc1ccccc1F)c1oc2ccccc2c1NC(=O)c1c(F)cccc1F | 26% (active) |
| Cc1ccc(-c2nnc(SCc3ccccc3C)o2)cc1 | -5% (active) |

| SMILES | survival |
| --- | --- |
| Cc1ccc(CSc2nc(-c3cccs3)ccc2C#N)cc1 | 25% (active) |
| CCCCCNC(=O)c1c[nH]c2ccc(S(=O)(=O)N3CCC(C)CC3)cc2c1=O | 97% (inactive) |
| COC(=O)c1sccc1S(=O)(=O)N(CC(=O)Nc1cc(F)ccc1F)c1ccc(C)c(C)c1 | 128% (inactive) |
| COC(=O)c1ccc(Cn2nnc3sc4c(c3c2=O)CCC(C)C4)cc1 (centres undefined) | 79% (inactive) |
| CCOC(=O)c1ccc(Nc2nc3nonc3nc2Nc2cccc(C)c2C)cc1 | -1% (active) |
| Cn1cnc(S(=O)(=O)N2CCC(C(=O)Nc3ccc(C#N)cc3)CC2)c1 | 107% (inactive) |
| Cc1cc2c(cc3c(SCc4cccc(Cl)c4)nnc(C)n32)o1 | 56% (inactive) |
| Cc1cc(CN2CCN(c3ccc(F)cc3)CC2)cs1 | 69% (inactive) |
| CC(Oc1ccccc1)C(=O)Nc1ccc(OCc2cc(=O)n3ccsc3n2)cc1 (centres undefined) | 76% (inactive) |
| Cc1ccc(CSc2cn(CCNC(=O)c3cccs3)c3ccccc23)cc1 | 58% (inactive) |
| O=C(O)c1ccc(C2Nc3ccccc3-c3nnc(SCc4ccc(Cl)cc4)nc3O2)cc1 (centres undefined) | 85% (inactive) |
| CCOC(=O)c1c(NC(=O)/C=C/c2ccc(OC)c(OC)c2)sc(C(C)=O)c1C | 118% (inactive) |
| O=C(CSc1ncc(CO)n1Cc1ccccc1)Nc1nc2ccccc2s1 | 122% (inactive) |
| CCn1c(CNC(=O)C23CC4CC(CC(C4)C2)C3)nnc1SCC(=O)Nc1ccccc1 | 66% (inactive) |
| O=C(NCc1cccnc1)c1nn(-c2ccc(F)cc2)nc1CO | 111% (inactive) |
| Cc1ccc(Sc2ccc(N3CCC(C(=O)Nc4ccc(Cl)cc4)CC3)nn2)cc1 | 72% (inactive) |
| Cc1ccc2nc(SCC(=O)Nc3ccc(C#N)cc3)[nH]c2c1 | 64% (active) |
| O=C(CSc1nccn1-c1ccc(F)cc1)Nc1ccc(OC(F)(F)F)cc1 | 78% (inactive) |
| O=C(O)C1C2C=CC(C2)C1C(=O)NCc1cccs1 (centres undefined) | 83% (inactive) |
| COc1ccccc1C(=O)Nc1ccc(OCc2cc(=O)n3cccc(C)c3n2)cc1 | 94% (inactive) |
